ChEMBL document CHEMBL2218924, “A broad activity screen in support of a chemogenomic map for kinase signalling research and drug discovery” (Biochem J, 2013)

How the values were obtained:
[1] = molecular target: Serine/threonine-protein kinase PAK 4 (Homo sapiens) (UniProt O96013); conditions: at 1 µM
[2] = molecular target: Serine/threonine-protein kinase PAK 4 (Homo sapiens) (UniProt O96013); conditions: at 10 µM
[3] = molecular target: Serine/threonine-protein kinase PAK 5 (Homo sapiens) (UniProt Q9P286); conditions: at 10 µM
[4] = molecular target: PAS domain-containing serine/threonine-protein kinase (Homo sapiens) (UniProt Q96RG2); conditions: at 10 µM
[5] = molecular target: Activated CDC42 kinase 1 (Homo sapiens) (UniProt Q07912); conditions: at 1 µM
Activated CDC42 kinase 1 (Homo sapiens), sequence (Q07912 whole entry, looked up): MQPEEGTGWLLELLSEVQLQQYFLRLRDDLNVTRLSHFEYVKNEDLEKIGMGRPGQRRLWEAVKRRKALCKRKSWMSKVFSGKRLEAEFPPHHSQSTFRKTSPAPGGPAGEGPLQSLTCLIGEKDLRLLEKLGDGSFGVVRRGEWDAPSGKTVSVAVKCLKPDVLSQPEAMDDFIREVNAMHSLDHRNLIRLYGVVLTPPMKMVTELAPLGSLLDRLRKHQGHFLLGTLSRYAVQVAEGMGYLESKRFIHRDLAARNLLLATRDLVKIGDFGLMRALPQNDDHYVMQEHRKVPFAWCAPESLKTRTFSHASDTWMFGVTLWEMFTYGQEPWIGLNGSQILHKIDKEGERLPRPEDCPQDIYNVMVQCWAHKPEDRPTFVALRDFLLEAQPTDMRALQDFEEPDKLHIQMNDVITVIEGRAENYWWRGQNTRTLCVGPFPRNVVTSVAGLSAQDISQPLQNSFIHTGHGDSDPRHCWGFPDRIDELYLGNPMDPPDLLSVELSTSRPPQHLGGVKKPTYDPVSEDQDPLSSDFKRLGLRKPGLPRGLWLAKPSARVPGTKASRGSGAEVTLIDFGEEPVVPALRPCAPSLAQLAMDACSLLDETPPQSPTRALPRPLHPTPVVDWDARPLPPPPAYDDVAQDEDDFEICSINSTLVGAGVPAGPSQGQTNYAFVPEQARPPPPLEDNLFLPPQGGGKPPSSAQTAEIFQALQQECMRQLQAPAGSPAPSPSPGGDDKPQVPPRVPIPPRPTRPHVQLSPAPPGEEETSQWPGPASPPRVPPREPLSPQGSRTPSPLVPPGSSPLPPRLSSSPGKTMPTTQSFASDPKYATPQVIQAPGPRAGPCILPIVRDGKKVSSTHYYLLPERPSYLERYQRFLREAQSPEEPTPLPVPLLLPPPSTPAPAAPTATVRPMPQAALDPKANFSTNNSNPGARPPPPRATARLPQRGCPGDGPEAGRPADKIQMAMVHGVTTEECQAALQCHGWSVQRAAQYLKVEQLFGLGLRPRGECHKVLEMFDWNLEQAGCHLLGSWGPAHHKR

[6] = molecular target: Activated CDC42 kinase 1 (Homo sapiens) (UniProt Q07912); conditions: at 10 µM
[7] = molecular target: ALK tyrosine kinase receptor (Homo sapiens) (UniProt Q9UM73); conditions: at 1 µM
ALK tyrosine kinase receptor (Homo sapiens), sequence (Q9UM73 19-1620 limits assumed): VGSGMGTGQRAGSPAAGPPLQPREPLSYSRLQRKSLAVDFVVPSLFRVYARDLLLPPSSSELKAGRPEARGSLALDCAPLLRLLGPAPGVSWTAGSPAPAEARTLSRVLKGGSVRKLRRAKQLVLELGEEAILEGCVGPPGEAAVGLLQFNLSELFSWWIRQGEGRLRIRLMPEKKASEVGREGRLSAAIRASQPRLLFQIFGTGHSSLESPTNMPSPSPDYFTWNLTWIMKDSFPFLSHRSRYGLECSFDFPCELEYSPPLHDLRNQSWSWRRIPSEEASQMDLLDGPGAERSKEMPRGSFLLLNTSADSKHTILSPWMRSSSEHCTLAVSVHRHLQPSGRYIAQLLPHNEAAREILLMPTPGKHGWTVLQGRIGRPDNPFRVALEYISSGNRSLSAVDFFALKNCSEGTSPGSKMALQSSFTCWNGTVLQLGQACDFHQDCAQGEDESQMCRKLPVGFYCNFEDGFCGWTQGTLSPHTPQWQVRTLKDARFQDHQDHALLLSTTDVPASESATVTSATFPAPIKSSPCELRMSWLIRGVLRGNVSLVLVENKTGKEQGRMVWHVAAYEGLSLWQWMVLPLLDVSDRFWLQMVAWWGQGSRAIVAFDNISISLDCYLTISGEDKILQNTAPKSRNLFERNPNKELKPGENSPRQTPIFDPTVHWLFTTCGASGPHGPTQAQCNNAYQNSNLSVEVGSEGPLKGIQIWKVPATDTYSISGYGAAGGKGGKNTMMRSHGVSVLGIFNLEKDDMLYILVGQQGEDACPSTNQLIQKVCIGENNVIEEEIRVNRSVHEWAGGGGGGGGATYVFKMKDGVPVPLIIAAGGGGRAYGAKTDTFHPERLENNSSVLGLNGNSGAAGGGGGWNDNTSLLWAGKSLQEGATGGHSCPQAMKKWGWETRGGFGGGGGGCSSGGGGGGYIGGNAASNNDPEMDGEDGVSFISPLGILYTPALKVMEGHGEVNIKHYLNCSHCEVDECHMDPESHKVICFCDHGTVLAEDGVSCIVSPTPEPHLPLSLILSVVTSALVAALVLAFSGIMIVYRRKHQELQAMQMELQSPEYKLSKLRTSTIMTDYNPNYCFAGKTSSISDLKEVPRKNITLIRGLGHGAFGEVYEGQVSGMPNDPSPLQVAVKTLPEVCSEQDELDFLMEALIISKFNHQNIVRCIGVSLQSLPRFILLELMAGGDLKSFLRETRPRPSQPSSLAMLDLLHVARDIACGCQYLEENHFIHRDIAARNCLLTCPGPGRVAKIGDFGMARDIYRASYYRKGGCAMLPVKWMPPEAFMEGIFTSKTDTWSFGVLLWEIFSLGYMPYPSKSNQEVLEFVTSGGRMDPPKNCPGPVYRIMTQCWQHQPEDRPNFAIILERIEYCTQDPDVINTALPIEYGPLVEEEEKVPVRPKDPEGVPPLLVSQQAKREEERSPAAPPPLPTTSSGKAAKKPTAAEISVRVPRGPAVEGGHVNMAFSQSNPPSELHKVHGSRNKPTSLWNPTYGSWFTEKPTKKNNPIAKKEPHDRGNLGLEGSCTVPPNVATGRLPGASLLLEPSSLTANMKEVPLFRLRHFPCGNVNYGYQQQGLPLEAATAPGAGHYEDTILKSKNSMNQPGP

[8] = molecular target: ALK tyrosine kinase receptor (Homo sapiens) (UniProt Q9UM73); conditions: at 10 µM
[9] = molecular target: T1, Activin receptor type-1B (Homo sapiens) (UniProt P36896); conditions: at 1 µM
T1 sequence (whole entry): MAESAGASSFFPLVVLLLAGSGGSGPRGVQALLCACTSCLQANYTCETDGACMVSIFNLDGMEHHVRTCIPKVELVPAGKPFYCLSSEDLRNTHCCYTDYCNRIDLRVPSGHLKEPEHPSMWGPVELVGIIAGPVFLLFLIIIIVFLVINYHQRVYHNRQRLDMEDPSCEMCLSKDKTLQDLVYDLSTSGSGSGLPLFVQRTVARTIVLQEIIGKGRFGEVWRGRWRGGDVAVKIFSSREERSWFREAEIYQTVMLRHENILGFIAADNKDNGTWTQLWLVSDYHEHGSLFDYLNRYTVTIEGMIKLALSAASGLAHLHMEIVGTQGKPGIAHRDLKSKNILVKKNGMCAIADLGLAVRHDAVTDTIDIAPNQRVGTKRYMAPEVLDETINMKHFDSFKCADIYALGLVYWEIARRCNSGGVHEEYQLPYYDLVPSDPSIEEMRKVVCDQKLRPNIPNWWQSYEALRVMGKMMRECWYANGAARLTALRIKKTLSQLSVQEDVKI

[10] = molecular target: T1, Activin receptor type-1B (Homo sapiens); conditions: at 10 µM
[11] = molecular target: T2, AMP-activated protein kinase (AMPK) alpha-1/beta-1/gamma-1 (Homo sapiens) (UniProt P54619+Q9Y478+Q13131); conditions: at 1 µM
T2 sequence (P54619 whole entry): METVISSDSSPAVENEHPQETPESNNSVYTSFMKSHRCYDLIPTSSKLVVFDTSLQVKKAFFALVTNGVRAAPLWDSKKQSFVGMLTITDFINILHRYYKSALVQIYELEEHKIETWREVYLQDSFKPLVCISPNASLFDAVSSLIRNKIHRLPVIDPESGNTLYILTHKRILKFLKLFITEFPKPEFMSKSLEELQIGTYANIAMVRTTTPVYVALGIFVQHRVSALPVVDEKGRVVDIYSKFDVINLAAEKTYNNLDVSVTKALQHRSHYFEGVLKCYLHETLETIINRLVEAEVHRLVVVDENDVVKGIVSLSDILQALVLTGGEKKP
T2 sequence (Q13131 whole entry partner): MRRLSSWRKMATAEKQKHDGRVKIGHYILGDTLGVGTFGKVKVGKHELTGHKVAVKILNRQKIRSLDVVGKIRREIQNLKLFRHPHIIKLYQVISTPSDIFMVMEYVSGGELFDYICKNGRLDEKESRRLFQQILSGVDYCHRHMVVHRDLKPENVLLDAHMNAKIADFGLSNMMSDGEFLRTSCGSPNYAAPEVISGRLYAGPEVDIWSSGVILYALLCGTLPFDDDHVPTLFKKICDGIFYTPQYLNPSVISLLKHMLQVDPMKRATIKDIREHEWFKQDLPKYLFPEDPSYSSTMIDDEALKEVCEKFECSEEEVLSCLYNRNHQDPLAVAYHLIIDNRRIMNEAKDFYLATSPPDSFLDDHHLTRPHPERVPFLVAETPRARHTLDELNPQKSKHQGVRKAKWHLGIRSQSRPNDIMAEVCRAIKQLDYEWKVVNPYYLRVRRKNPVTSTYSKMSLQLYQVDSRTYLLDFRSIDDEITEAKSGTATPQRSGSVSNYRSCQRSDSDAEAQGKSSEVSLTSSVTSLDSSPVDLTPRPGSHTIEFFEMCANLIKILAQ
T2 sequence (Q9Y478 2-270 partner limits assumed): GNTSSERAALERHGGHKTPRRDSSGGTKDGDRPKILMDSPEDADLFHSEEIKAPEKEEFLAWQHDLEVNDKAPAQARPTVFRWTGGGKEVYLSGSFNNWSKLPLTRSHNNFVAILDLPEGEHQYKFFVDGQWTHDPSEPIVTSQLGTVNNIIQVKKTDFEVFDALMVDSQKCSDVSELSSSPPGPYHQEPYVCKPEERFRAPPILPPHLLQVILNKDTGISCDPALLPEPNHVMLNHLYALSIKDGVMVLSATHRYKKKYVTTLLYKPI

[12] = molecular target: T2, AMP-activated protein kinase (AMPK) alpha-1/beta-1/gamma-1 (Homo sapiens); conditions: at 10 µM
[13] = molecular target: T3, NUAK family SNF1-like kinase 1 (Homo sapiens) (UniProt O60285); conditions: at 1 µM
T3 sequence (whole entry): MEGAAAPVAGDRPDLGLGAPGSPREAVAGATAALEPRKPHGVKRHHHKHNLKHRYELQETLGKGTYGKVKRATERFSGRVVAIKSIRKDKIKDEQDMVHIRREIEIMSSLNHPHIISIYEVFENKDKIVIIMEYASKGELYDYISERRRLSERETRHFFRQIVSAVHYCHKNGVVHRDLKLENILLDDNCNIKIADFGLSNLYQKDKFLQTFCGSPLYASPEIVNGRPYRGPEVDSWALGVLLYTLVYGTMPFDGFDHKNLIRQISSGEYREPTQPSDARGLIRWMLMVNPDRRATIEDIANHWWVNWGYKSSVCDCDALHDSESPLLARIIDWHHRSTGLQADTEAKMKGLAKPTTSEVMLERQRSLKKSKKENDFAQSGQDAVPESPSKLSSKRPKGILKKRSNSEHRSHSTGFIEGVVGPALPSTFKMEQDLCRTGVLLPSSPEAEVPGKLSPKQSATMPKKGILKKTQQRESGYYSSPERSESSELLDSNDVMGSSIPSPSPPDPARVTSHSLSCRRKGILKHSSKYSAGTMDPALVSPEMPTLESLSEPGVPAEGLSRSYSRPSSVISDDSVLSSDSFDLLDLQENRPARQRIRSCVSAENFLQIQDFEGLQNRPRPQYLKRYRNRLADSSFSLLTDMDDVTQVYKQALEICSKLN

[14] = molecular target: T3, NUAK family SNF1-like kinase 1 (Homo sapiens); conditions: at 10 µM
[15] = molecular target: Serine/threonine-protein kinase PAK 6 (Homo sapiens) (UniProt Q9NQU5); conditions: at 1 µM
Serine/threonine-protein kinase PAK 6 (Homo sapiens), sequence (Q9NQU5 whole entry, looked up): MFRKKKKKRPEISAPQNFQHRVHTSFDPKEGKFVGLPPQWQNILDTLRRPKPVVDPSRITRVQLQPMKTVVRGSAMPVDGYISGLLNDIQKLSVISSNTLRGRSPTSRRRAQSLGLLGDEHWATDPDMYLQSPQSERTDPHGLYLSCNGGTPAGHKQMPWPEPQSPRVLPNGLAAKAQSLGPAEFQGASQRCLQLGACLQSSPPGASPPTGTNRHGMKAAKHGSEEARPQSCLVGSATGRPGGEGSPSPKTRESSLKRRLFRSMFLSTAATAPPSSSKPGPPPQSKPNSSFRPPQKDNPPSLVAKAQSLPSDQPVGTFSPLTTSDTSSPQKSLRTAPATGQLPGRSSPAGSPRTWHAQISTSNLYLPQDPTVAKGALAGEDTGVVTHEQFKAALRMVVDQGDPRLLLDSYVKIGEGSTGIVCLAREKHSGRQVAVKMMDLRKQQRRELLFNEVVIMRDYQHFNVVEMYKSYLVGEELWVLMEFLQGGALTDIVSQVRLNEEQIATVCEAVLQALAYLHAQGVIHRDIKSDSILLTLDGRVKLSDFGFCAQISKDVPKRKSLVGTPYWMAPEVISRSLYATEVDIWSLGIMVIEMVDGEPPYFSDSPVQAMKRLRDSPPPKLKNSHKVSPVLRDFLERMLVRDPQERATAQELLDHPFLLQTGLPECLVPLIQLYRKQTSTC

[16] = molecular target: Serine/threonine-protein kinase PAK 6 (Homo sapiens) (UniProt Q9NQU5); conditions: at 10 µM
[17] = molecular target: T4, Mitogen-activated protein kinase kinase kinase 5 (Homo sapiens) (UniProt Q99683); conditions: at 1 µM
T4 sequence (whole entry): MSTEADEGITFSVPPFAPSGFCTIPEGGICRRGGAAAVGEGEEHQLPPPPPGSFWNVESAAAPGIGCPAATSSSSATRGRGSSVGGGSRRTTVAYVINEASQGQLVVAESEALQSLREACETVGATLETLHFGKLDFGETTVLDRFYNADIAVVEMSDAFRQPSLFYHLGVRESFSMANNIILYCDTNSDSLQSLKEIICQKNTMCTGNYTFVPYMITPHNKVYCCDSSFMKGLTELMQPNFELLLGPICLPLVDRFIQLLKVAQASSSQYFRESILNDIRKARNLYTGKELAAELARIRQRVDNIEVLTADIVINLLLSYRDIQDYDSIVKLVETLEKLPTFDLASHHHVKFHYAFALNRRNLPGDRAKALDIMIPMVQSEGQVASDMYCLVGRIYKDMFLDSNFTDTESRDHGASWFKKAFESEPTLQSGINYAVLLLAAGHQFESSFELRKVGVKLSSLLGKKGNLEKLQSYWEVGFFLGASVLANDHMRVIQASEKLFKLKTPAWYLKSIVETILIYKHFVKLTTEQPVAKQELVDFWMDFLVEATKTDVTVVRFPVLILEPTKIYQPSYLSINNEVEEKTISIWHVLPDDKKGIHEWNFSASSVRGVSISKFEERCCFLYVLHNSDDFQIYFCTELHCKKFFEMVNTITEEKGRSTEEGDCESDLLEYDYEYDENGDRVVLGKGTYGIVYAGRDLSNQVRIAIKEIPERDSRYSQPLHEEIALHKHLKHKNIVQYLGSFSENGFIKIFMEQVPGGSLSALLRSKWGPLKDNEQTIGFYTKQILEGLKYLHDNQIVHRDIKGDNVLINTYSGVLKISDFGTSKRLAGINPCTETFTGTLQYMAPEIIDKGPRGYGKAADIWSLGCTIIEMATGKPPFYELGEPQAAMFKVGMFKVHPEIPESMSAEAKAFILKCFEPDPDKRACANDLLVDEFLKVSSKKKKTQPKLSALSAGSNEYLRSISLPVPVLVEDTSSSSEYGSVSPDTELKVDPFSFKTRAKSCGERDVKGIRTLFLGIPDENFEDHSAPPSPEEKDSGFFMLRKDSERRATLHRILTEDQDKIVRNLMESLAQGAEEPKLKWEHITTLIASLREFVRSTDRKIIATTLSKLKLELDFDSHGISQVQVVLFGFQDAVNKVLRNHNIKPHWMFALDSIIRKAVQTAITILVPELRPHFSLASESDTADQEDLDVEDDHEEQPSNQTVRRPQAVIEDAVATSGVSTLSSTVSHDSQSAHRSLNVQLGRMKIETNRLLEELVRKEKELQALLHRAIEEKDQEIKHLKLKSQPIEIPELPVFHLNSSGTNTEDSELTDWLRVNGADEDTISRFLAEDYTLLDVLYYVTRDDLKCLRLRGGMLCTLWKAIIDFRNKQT

[18] = molecular target: Serine/threonine-protein kinase PAK 5 (Homo sapiens) (UniProt Q9P286); conditions: at 1 µM
[19] = molecular target: T5, AMP-activated protein kinase, AMPK (Homo sapiens) (UniProt P54646+O43741+P54619+Q9UGJ0+Q9Y478+Q13131+Q9UGI9); conditions: at 10 µM
[20] = molecular target: T5, AMP-activated protein kinase, AMPK (Homo sapiens); conditions: at 1 µM

Serine/threonine-protein kinase PAK 4 (Homo sapiens), sequence (O96013 whole entry, looked up): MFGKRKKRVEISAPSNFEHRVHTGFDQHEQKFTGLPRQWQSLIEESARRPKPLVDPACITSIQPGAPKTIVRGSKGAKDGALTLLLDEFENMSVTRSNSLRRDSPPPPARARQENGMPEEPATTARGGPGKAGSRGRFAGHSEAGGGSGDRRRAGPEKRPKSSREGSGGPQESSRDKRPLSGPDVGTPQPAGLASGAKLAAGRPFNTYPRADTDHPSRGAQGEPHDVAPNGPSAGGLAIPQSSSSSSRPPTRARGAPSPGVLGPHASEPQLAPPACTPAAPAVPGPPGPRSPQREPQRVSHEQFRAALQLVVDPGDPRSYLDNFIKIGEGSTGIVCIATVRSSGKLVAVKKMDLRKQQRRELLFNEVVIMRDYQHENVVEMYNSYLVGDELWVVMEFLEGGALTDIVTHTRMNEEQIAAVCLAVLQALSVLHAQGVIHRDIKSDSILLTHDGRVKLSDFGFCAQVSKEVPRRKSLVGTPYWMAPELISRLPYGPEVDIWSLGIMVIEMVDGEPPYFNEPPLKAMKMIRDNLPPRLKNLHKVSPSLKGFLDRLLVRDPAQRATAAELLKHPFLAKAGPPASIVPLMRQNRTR

| SMILES | residual activity [1] | residual activity [2] | residual activity [3] | residual activity [4] | residual activity [5] | residual activity [6] | residual activity [7] | residual activity [8] | residual activity [9] | residual activity [10] | residual activity [11] | residual activity [12] | residual activity [13] | residual activity [14] | residual activity [15] | residual activity [16] | residual activity [17] | residual activity [18] | residual activity [19] | residual activity [20] |
| --- | --- | --- | --- | --- | --- | --- | --- | --- | --- | --- | --- | --- | --- | --- | --- | --- | --- | --- | --- | --- |
| O=C1Nc2ccc(Br)cc2/C1=C\c1cc2c([nH]1)CCCC2 | 84% | 77% | 105% | 98% | 54% | 50% | 76% | 112% | 112% | 101% | 76% | 60% | 70% | 74% |  |  |  |  |  |  |
| Cc1cc2ncc(-c3ccccc3)nc2cc1C | 104% | 88% | 92% |  |  | 59% | 82% | 60% |  |  | 105% | 74% | 92% | 94% | 94% | 77% | 78% |  |  |  |
| COc1cc2ncnc(Nc3ccc(NC(=O)c4ccccc4)cc3)c2cc1OC | 101% | 103% | 68% | 67% | 13% | 1% | 107% | 57% |  | 105% |  | 90% |  | 86% | 108% | 92% | 103% | 89% | 88% |  |
| O=C(Nc1cccc(Nc2cc(Nc3cccc(C(F)(F)F)c3)ncn2)c1)C1CC1 | 94% | 79% | 98% | 64% | 79% | 26% | 88% | 22% | 126% | 124% | 97% | 73% | 90% | 127% | 104% | 90% | 104% | 100% | 74% | 103% |
| CCN(CC)C(=O)c1ccc(Nc2nc(OCC3CCCCC3)c3nc[nH]c3n2)cc1 | 18% | 2% | 3% |  | 5% | 1% | 65% | 6% |  |  | 35% | 6% | 2% | 4% | 58% | 23% | 80% | 43% | 5% | 22% |
| CO[C@H]1C[C@@H]2CC[C@@H](C)[C@@](O)(O2)C(=O)C(=O)N2CCCC[C@H]2C(=O)O[C@H]([C@H](C)C[C@@H]2CC[C@@H](O)[C@H](OC)C2)CC(=O)[C@H](C)/C=C(\C)[C@@H](O)[C@@H](OC)C(=O)[C@H](C)C[C@H](C)/C=C/C=C/C=C/1C | 89% | 88% | 109% |  | 82% | 63% | 82% | 32% | 115% | 110% | 79% |  | 99% | 96% | 106% | 136% | 85% | 97% | 107% | 93% |
| O=C1NC(=O)c2cc(Nc3ccc(F)cc3)c(Nc3ccc(F)cc3)cc21 | 89% | 74% | 66% | 51% | 79% | 34% | 84% | 42% | 129% | 88% | 93% | 73% | 101% | 75% | 100% | 64% | 110% | 98% | 66% | 92% |
| Cn1nc2c3c(cccc31)C(=O)c1ccccc1-2 | 97% | 87% |  | 95% | 61% | 31% | 72% | 45% | 104% | 109% | 91% | 73% | 57% | 31% | 108% |  | 71% | 86% | 85% | 81% |
| Cc1ccc(NC2=CC(=O)c3sc(C)nc3C2=O)cc1 | 98% | 93% | 94% | 82% | 80% | 71% | 86% | 93% | 105% | 113% | 88% | 84% | 108% | 89% | 102% | 80% | 110% | 121% | 107% | 94% |
| Cc1nc2cc3nc(-c4cccs4)cnc3cc2n1C | 95% | 101% | 105% | 86% | 107% | 74% | 93% | 112% | 123% | 88% | 116% | 83% | 116% | 78% | 111% | 102% | 109% | 106% | 85% | 118% |
| O=C(O)c1ccc2c3c1cccc3c(=O)n1c3ccccc3nc21 | 100% | 98% | 96% | 98% | 94% | 75% | 70% | 49% | 110% | 108% | 34% | 6% | 73% | 28% | 91% | 85% | 90% | 100% | 13% | 37% |
| Oc1n[nH]c2nnc(-c3c(-c4ccccc4)nn4ccccc34)cc12 | 95% | 92% | 101% | 104% | 29% | 14% | 92% | 89% |  | 115% | 86% | 82% | 100% | 45% | 98% | 98% | 111% | 101% | 90% | 97% |
| N#Cc1cnc2cnc(NCc3cccnc3)cc2c1Nc1ccc(F)c(Cl)c1 | 65% | 18% | 5% | 63% | 3% | 1% | 90% | 75% |  | 92% | -2% | -1% |  | -1% | 2% | 2% | 85% | 11% | -1% | -5% |
| O=[N+]([O-])c1ccc(-c2nc(-c3ccc(F)cc3)c(-c3ccncc3)[nH]2)cc1 | 108% | 98% | 96% | 119% | 50% | 11% | 83% | 65% | 38% | 35% | 97% | 94% | 103% | 89% | 102% | 105% | 96% | 94% | 91% | 91% |
